Source: PubChem BioAssay AID1159580 (chemical genetic matrix, 2015)
Values joined by “and” are separate entries in the source; they are usually repeats but may differ in a detail not shown here. Equal values may be shown once. In all, about 5,500 compounds went through this assay and about 2,000 (36%) were called active. Another 18% or so got no clear call; they are omitted. Cut-off read from the data, not from the text of the source: active = normalized growth mostly below about 0.91 (no sharp cut-off); inconclusive = no clear call, values can overlap the other calls; inactive = mostly above about 0.92. The list shows a part of the results.

Experiment: chemical genetic growth profiling, strain panel (AID 1159580);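 note: tested at 20 µM; growth read once vehicle control cultures reached saturation at 30 °C; 1 = growth at the plate median or of vehicle wells; lower values mean less growth of the strain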
Conditions: S. cerevisiae deletion strains, growth OD

Measured: normalized growth

COc1nc(NC(C)C)nc(NC(C)C)n1
inactive: locus YAL013W, strain DEP1, hits give low values 1.01 | locus YAL021C, strain ccr4, hits give low values 0.991 | locus YAL026C, strain drs2, hits give low values 1.04 | locus YAL030W, strain snc1, hits give low values 1.02 | locus YBL061C, strain skt5, hits give low values 1.03 | locus YBR009C, strain hhf1, hits give low values 1.06 | locus YBR021W, strain FUR4, hits give low values 1.04 | locus YBR023C, strain chs3, hits give low values 1.03 | locus YBR171W, strain sec66, hits give low values 1.02 | locus YBR229C, strain ROT2, hits give low values 0.999 | locus YBR231C, strain swc5, hits give low values 1.02 | locus YBR279W, strain paf1, hits give low values 1.01 | locus YCL011C, strain gbp2, hits give low values 1.02 | locus YCL016C, strain dcc1, hits give low values 1.01 | locus YCL029C, strain bik1, hits give low values 1.02 | locus YCL069W, strain vba3, hits give low values 1.01 | locus YCR088W, strain abp1, hits give low values 1.02 | locus YDL005C, strain med2, hits give low values 1.02 | locus YDL035C, strain GPR1, hits give low values 1.02 | locus YDL040C, strain nat1, hits give low values 1 | locus YDL074C, strain BRE1, hits give low values 1.05 | locus YDL101C, strain DUN1, hits give low values 1.02 | locus YDL134C, strain PPH21, hits give low values 1 | locus YDL185W, strain tfp1, hits give low values 1.03 | locus YDL192W, strain arf1, hits give low values 1.03 | locus YDR001C, strain nth1, hits give low values 1.02 | locus YDR069C, strain doa4, hits give low values 1.02 | locus YDR101C, strain arx1, hits give low values 1.01 | locus YDR137W, strain rgp1, hits give low values 1.02 | locus YDR150W, strain NUM1, hits give low values 1.01 | locus YDR159W, strain sac3, hits give low values 1.07 | locus YDR162C, strain NBP2, hits give low values 1.01 | locus YDR195W, strain ref2 0.995 | locus YDR297W, strain sur2, hits give low values 1.03 | locus YDR318W, strain mcm21, hits give low values 1.02 | locus YDR334W, strain swr1, hits give low values 1.01 | locus YDR335W, strain msn5, hits give low values 1.01 | locus YDR388W, hits give low values 1.03 | locus YDR392W, strain spt3, hits give low values 1.01 | locus YDR502C, strain sam2, hits give low values 1.02 | locus YEL003W, strain gim4, hits give low values 1.02 | locus YEL037C, strain rad23, hits give low values 1.02 | locus YEL061C, strain CIN8 (second series), hits give low values 1.03 | locus YEL061C, strain CIN8, hits give low values 1 | locus YER015W, strain faa2, hits give low values 1.02 | locus YER016W, strain bim1, hits give low values 1.01 | locus YER110C, hits give low values 1.02 | locus YER111C, strain swi4, hits give low values 1.02 | locus YER155C, strain BEM2 (second series), hits give low values 1.03 | locus YER155C, strain BEM2, hits give low values 1.01 | locus YER167W, strain BCK2, hits give low values 1.01 | locus YFR010W, strain ubp6, hits give low values 1.03 | locus YGL078C, strain dbp3, hits give low values 1.01 | locus YGL086W, strain mad1, hits give low values 1.01 | locus YGL167C, strain pmr1, hits give low values 1.02 | locus YGL173C, strain kem1, hits give low values 1.04 | locus YGL227W, strain vid30, hits give low values 1.04 | locus YGL240W, strain doc1, hits give low values 1.02 | locus YGL248W, strain PDE1, hits give low values 1.01 | locus YGL253W, strain hxk2, hits give low values 1.03 | locus YGR078C, strain PAC10, hits give low values 1.02 | locus YGR135W, strain pre9, hits give low values 1.02 | locus YGR229C, strain SMI1, hits give low values 1.02 | locus YGR252W, strain gcn5, hits give low values 1.05 | locus YHR013C, strain ard1, hits give low values 1.03 | locus YHR027C, strain rpn1, hits give low values 1.03 | locus YHR030C, strain SLT2, hits give low values 1.01 and 1.07 | locus YHR079C, strain IRE1 (second series), hits give low values 1.02 | locus YHR079C, strain IRE1, hits give low values 1.03 | locus YHR094C, strain hxt1, hits give low values 1.01 | locus YHR129C, strain ARP1, hits give low values 1.01 | locus YHR142W, strain chs7, hits give low values 1.04 | locus YHR200W, strain rpn10, hits give low values 1.01 | locus YIL066C, strain RNR3, hits give low values 1.02 | locus YIL073C, strain SPO22, hits give low values 1.08 | locus YIL125W, strain kgd1, hits give low values 1.01 | locus YIR030C, strain dcg1, hits give low values 1.01 | locus YJL092W, strain hpr5, hits give low values 1.02 | locus YJL095W, strain BCK1 (second series), hits give low values 1.04 | locus YJL095W, strain BCK1, hits give low values 1.01 and 1.06 | locus YJL115W, strain asf1, hits give low values 1.02 | locus YJL129C, strain trk1, hits give low values 1.02 | locus YJL134W, strain LCB3, hits give low values 1.01 | locus YJL154C, strain vps35, hits give low values 1.01 | locus YJL164C, strain tpk1, hits give low values 1.01 | locus YJL166W, strain qcr8, hits give low values 1.03 | locus YJL168C, strain set2, hits give low values 1.02 | locus YJL187C, strain SWE1 (second series), hits give low values 1.01 | locus YJL187C, strain SWE1, hits give low values 1 | locus YJR043C, strain POL32, hits give low values 1.03 | locus YJR066W, strain TOR1, hits give low values 1
